According to PubChem BioAssay AID1159580 (chemical genetic matrix, 2015):
The campaign covered roughly 5,500 compounds. About 2,000 (36%) were called active. Roughly 18% stayed inconclusive and do not appear here. Rule as the data show it: active = normalized growth mostly below about 0.91 (no sharp cut-off); inconclusive = no clear call, values can overlap the other calls; inactive = mostly above about 0.92. The list shows a part of the results.

Experiment: chemical genetic growth profiling, strain panel (AID 1159580);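 also: tested at 20 µM; growth read once vehicle control cultures reached saturation at 30 °C; 1 = growth at the plate median or of vehicle wells; lower values mean less growth of the strain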
Details: growth OD

Measured: normalized growth

OCC(O)CN1CCN(c2ccccc2)CC1 (configuration not stated)
inactive: S. cerevisiae deletion strains, locus YJR075W, strain HOC1, stronger effect = lower value 0.987 | S. cerevisiae deletion strains, locus YKL009W, strain mrt4, stronger effect = lower value 1.01 | S. cerevisiae deletion strains, locus YKL068W, stronger effect = lower value 0.994 | S. cerevisiae deletion strains, locus YKL085W, strain MDH1 (second series), stronger effect = lower value 0.99 | S. cerevisiae deletion strains, locus YKL085W, strain MDH1, stronger effect = lower value 0.99 | S. cerevisiae deletion strains, locus YKL160W, strain elf1, stronger effect = lower value 0.958 | S. cerevisiae deletion strains, locus YKL190W, strain CNB1, stronger effect = lower value 1.01 | S. cerevisiae deletion strains, locus YKR001C, strain vps1, stronger effect = lower value 1 | S. cerevisiae deletion strains, locus YKR026C, strain gcn3, stronger effect = lower value 0.977 | S. cerevisiae deletion strains, locus YKR091W, strain srl3, stronger effect = lower value 0.982 | S. cerevisiae deletion strains, locus YLL001W, strain dnm1, stronger effect = lower value 0.988 | S. cerevisiae deletion strains, locus YLL026W, stronger effect = lower value 0.988 | S. cerevisiae deletion strains, locus YLL041C, strain sdh2, stronger effect = lower value 0.975 | S. cerevisiae deletion strains, locus YLR027C, strain aat2, stronger effect = lower value 0.992 | S. cerevisiae deletion strains, locus YLR039C, strain RIC1, stronger effect = lower value 1.04 | S. cerevisiae deletion strains, locus YLR058C, strain SHM2, stronger effect = lower value 0.994 | S. cerevisiae deletion strains, locus YLR102C, strain apc9, stronger effect = lower value 1 | S. cerevisiae deletion strains, locus YLR113W, strain HOG1, stronger effect = lower value 0.999 | S. cerevisiae deletion strains, locus YLR221C, strain rsa3, stronger effect = lower value 0.973 | S. cerevisiae deletion strains, locus YLR258W, strain gsy2, stronger effect = lower value 0.992 | S. cerevisiae deletion strains, locus YLR262C, strain YPT6 (second series), stronger effect = lower value 0.959 | S. cerevisiae deletion strains, locus YLR262C, strain YPT6, stronger effect = lower value 1.05 | S. cerevisiae deletion strains, locus YLR268W, strain sec22, stronger effect = lower value 0.953 | S. cerevisiae deletion strains, locus YLR320W, strain mms22, stronger effect = lower value 1 | S. cerevisiae deletion strains, locus YLR330W, strain CHS5, stronger effect = lower value 1.02 | S. cerevisiae deletion strains, locus YLR342W, strain FKS1 (second series), stronger effect = lower value 1.02 | S. cerevisiae deletion strains, locus YLR342W, strain FKS1, stronger effect = lower value 0.993 | S. cerevisiae deletion strains, locus YLR357W, strain rsc2, stronger effect = lower value 0.987 | S. cerevisiae deletion strains, locus YLR370C, strain arc18, stronger effect = lower value 0.978 | S. cerevisiae deletion strains, locus YLR371W, strain rom2, stronger effect = lower value 1 | S. cerevisiae deletion strains, locus YLR384C, strain iki3, stronger effect = lower value 0.987 | S. cerevisiae deletion strains, locus YLR418C, strain cdc73, stronger effect = lower value 0.971 | S. cerevisiae deletion strains, locus YML016C, strain PPZ1, stronger effect = lower value 0.992 | S. cerevisiae deletion strains, locus YML032C, strain rad52, stronger effect = lower value 0.988 | S. cerevisiae deletion strains, locus YML120C, strain ndi1, stronger effect = lower value 0.982 | S. cerevisiae deletion strains, locus YML124C, strain tub3, stronger effect = lower value 0.989 | S. cerevisiae deletion strains, locus YMR058W, strain fet3, stronger effect = lower value 0.969 | S. cerevisiae deletion strains, locus YMR078C, strain ctf18, stronger effect = lower value 0.978 | S. cerevisiae deletion strains, locus YMR125W, strain sto1, stronger effect = lower value 0.995 | S. cerevisiae deletion strains, locus YMR129W, stronger effect = lower value 0.981 | S. cerevisiae deletion strains, locus YMR205C, strain PFK2, stronger effect = lower value 1.01 | S. cerevisiae deletion strains, locus YMR223W, strain ubp8, stronger effect = lower value 1.01 | S. cerevisiae deletion strains, locus YMR231W, strain pep5, stronger effect = lower value 0.989 | S. cerevisiae deletion strains, locus YMR263W, strain SAP30, stronger effect = lower value 0.989 | S. cerevisiae deletion strains, locus YMR307W, strain GAS1, stronger effect = lower value 1.03 | S. cerevisiae deletion strains, locus YNL067W, strain RPL9B, stronger effect = lower value 0.988 | S. cerevisiae deletion strains, locus YNL071W, strain lat1, stronger effect = lower value 0.985 | S. cerevisiae deletion strains, locus YNL128W, strain TEP1, stronger effect = lower value 1 | S. cerevisiae deletion strains, locus YNL153C, strain GIM3, stronger effect = lower value 0.988 | S. cerevisiae deletion strains, locus YNL183C, strain NPR1, stronger effect = lower value 0.908 | S. cerevisiae deletion strains, locus YNL209W, strain ssb2, stronger effect = lower value 0.983 | S. cerevisiae deletion strains, locus YNL233W, strain BNI4, stronger effect = lower value 1.01 | S. cerevisiae deletion strains, locus YNL248C, strain rpa49, stronger effect = lower value 0.925 | S. cerevisiae deletion strains, locus YNL250W, strain rad50, stronger effect = lower value 0.988 | S. cerevisiae deletion strains, locus YNL271C, strain bni1, stronger effect = lower value 0.985 | S. cerevisiae deletion strains, locus YNL298W, strain CLA4, stronger effect = lower value 0.985 | S. cerevisiae deletion strains, locus YNL307C, strain MCK1, stronger effect = lower value 0.997 | S. cerevisiae deletion strains, locus YNL322C, strain KRE1 (second series), stronger effect = lower value 0.97 | S. cerevisiae deletion strains, locus YNL322C, strain KRE1, stronger effect = lower value 1 | S. cerevisiae deletion strains, locus YNR049C, strain mso1, stronger effect = lower value 0.974 | S. cerevisiae deletion strains, locus YNR052C, strain pop2, stronger effect = lower value 1 | S. cerevisiae deletion strains, locus YOL006C, strain TOP1, stronger effect = lower value 0.981 | S. cerevisiae deletion strains, locus YOL012C, strain htz1 0.702 | S. cerevisiae deletion strains, locus YOL147C, strain pex11, stronger effect = lower value 0.991 | S. cerevisiae deletion strains, locus YOR001W, strain rrp6, stronger effect = lower value 0.943 | S. cerevisiae deletion strains, locus YOR061W, strain CKA2, stronger effect = lower value 0.999 | S. cerevisiae deletion strains, locus YOR069W, strain VPS5, stronger effect = lower value 0.986 | S. cerevisiae deletion strains, locus YOR070C, strain gyp1, stronger effect = lower value 0.992 | S. cerevisiae deletion strains, locus YOR080W, strain dia2, stronger effect = lower value 0.988 | S. cerevisiae deletion strains, locus YOR083W, strain WHI5, stronger effect = lower value 0.934 | S. cerevisiae deletion strains, locus YOR106W, strain vam3, stronger effect = lower value 0.943 | S. cerevisiae deletion strains, locus YOR136W, strain idh2, stronger effect = lower value 0.994 | S. cerevisiae deletion strains, locus YOR144C, strain elg1, stronger effect = lower value 0.993 | S. cerevisiae deletion strains, locus YOR184W, strain ser1, stronger effect = lower value 1 | S. cerevisiae deletion strains, locus YOR231W, strain MKK1, stronger effect = lower value 0.979 | S. cerevisiae deletion strains, locus YOR265W, strain rbl2, stronger effect = lower value 0.985 | S. cerevisiae deletion strains, locus YOR270C, strain vph1, stronger effect = lower value 0.981 | S. cerevisiae deletion strains, locus YOR290C, strain snf2, stronger effect = lower value 0.962 | S. cerevisiae deletion strains, locus YOR316C, strain cot1, stronger effect = lower value 0.985 | S. cerevisiae deletion strains, locus YPL051W, strain arl3, stronger effect = lower value 0.974 | S. cerevisiae deletion strains, locus YPL055C, strain LGE1, stronger effect = lower value 1 | S. cerevisiae deletion strains, locus YPL078C, strain atp4, stronger effect = lower value 0.932 | S. cerevisiae deletion strains, locus YPL106C, strain sse1, stronger effect = lower value 0.961 | S. cerevisiae deletion strains, locus YPL240C, strain hsp82, stronger effect = lower value 0.972 | S. cerevisiae deletion strains, locus YPL241C, strain CIN2, stronger effect = lower value 0.997 | S. cerevisiae deletion strains, locus YPL256C, strain CLN2, stronger effect = lower value 0.964 | S. cerevisiae deletion strains, locus YPR119W, strain clb2, stronger effect = lower value 0.992 | S. cerevisiae deletion strains, locus YPR141C, strain kar3, stronger effect = lower value 0.987 | S. cerevisiae deletion strains, locus YPR163C, strain tif3, stronger effect = lower value 0.988 | S. cerevisiae deletion strains, locus YPR167C, strain met16, stronger effect = lower value 0.989 | S. cerevisiae deletion strains, strain wtn01, stronger effect = lower value 0.95 | S. cerevisiae strains, strain wild type, stronger effect = lower value 1
